Laboratory results as given in PubChem BioAssay AID1159580 (chemical genetic matrix, 2015).
Several values for one entry are separate records, joined by “and”; a condition that tells them apart may be missing. Equal values may be shown once. The whole screen tested about 5,500 compounds, of which about 2,000 (36%) were called active. Another 18% or so got no clear call; they are omitted. No stated cut-off is given here; in the data, active means normalized growth mostly below about 0.91 (no sharp cut-off); inconclusive means no clear call, values can overlap the other calls; inactive means mostly above about 0.92. Some of the results follow.

Assay: chemical genetic growth profiling, strain panel (AID 1159580);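 further: tested at 20 µM; growth read once vehicle control cultures reached saturation at 30 °C; 1 = growth at the plate median or of vehicle wells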
Conditions: S. cerevisiae deletion strains, growth OD

Measured: normalized growth

COc1cc2c(cc1OC)[C@@]13CCN4CC5=CCOC6CC(=O)N2C1[C@H]6[C@H]5C[C@H]43 (stereo partly drawn)
inactive: locus YAL013W, strain DEP1, stronger effect = lower value 1.02 | locus YAL021C, strain ccr4, stronger effect = lower value 0.983 | locus YAL026C, strain drs2, stronger effect = lower value 0.998 | locus YAL030W, strain snc1, stronger effect = lower value 1 | locus YBL061C, strain skt5, stronger effect = lower value 0.994 | locus YBR009C, strain hhf1, stronger effect = lower value 0.994 | locus YBR021W, strain FUR4, stronger effect = lower value 0.985 | locus YBR023C, strain chs3, stronger effect = lower value 0.989 | locus YBR171W, strain sec66, stronger effect = lower value 0.99 | locus YBR229C, strain ROT2, stronger effect = lower value 1.01 | locus YBR231C, strain swc5, stronger effect = lower value 0.979 | locus YBR279W, strain paf1, stronger effect = lower value 0.993 | locus YCL011C, strain gbp2, stronger effect = lower value 0.988 | locus YCL016C, strain dcc1, stronger effect = lower value 0.986 | locus YCL029C, strain bik1, stronger effect = lower value 1.01 | locus YCL061C, strain MRC1, stronger effect = lower value 0.988 | locus YCL069W, strain vba3, stronger effect = lower value 0.995 | locus YCR088W, strain abp1, stronger effect = lower value 0.994 | locus YDL005C, strain med2, stronger effect = lower value 0.988 | locus YDL035C, strain GPR1, stronger effect = lower value 1.03 | locus YDL040C, strain nat1, stronger effect = lower value 0.983 | locus YDL074C, strain BRE1, stronger effect = lower value 1.03 | locus YDL101C, strain DUN1, stronger effect = lower value 1.02 | locus YDL185W, strain tfp1, stronger effect = lower value 1 | locus YDL192W, strain arf1, stronger effect = lower value 1.01 | locus YDR001C, strain nth1, stronger effect = lower value 0.997 | locus YDR069C, strain doa4, stronger effect = lower value 1 | locus YDR101C, strain arx1, stronger effect = lower value 0.997 | locus YDR137W, strain rgp1, stronger effect = lower value 1 | locus YDR150W, strain NUM1, stronger effect = lower value 1.02 | locus YDR159W, strain sac3, stronger effect = lower value 0.977 | locus YDR162C, strain NBP2, stronger effect = lower value 1.02 | locus YDR195W, strain ref2 0.927 | locus YDR297W, strain sur2, stronger effect = lower value 0.996 | locus YDR318W, strain mcm21, stronger effect = lower value 1.02 | locus YDR334W, strain swr1, stronger effect = lower value 0.986 | locus YDR335W, strain msn5, stronger effect = lower value 0.996 | locus YDR388W, stronger effect = lower value 0.994 | locus YDR392W, strain spt3, stronger effect = lower value 0.999 | locus YDR502C, strain sam2, stronger effect = lower value 1.03 | locus YEL003W, strain gim4, stronger effect = lower value 0.997 | locus YEL037C, strain rad23, stronger effect = lower value 0.989 | locus YEL061C, strain CIN8 (second series), stronger effect = lower value 0.986 | locus YEL061C, strain CIN8, stronger effect = lower value 1.01 | locus YER015W, strain faa2, stronger effect = lower value 0.989 | locus YER016W, strain bim1, stronger effect = lower value 0.989 | locus YER110C, stronger effect = lower value 0.997 | locus YER111C, strain swi4, stronger effect = lower value 0.971 | locus YER155C, strain BEM2 (second series), stronger effect = lower value 0.993 | locus YER155C, strain BEM2, stronger effect = lower value 1.01 | locus YER167W, strain BCK2, stronger effect = lower value 1 | locus YFR010W, strain ubp6, stronger effect = lower value 0.999 | locus YGL078C, strain dbp3, stronger effect = lower value 1.01 | locus YGL086W, strain mad1, stronger effect = lower value 1 | locus YGL167C, strain pmr1, stronger effect = lower value 0.988 | locus YGL173C, strain kem1, stronger effect = lower value 0.982 | locus YGL227W, strain vid30, stronger effect = lower value 0.984 | locus YGL240W, strain doc1, stronger effect = lower value 0.979 | locus YGL248W, strain PDE1, stronger effect = lower value 1.01 | locus YGL253W, strain hxk2, stronger effect = lower value 0.988 | locus YGR078C, strain PAC10, stronger effect = lower value 1.02 | locus YGR135W, strain pre9, stronger effect = lower value 1.01 | locus YGR229C, strain SMI1, stronger effect = lower value 1.04 | locus YGR252W, strain gcn5, stronger effect = lower value 0.994 | locus YHR013C, strain ard1, stronger effect = lower value 0.964 | locus YHR027C, strain rpn1, stronger effect = lower value 0.987 | locus YHR030C, strain SLT2, stronger effect = lower value 1.02 and 1.01 | locus YHR079C, strain IRE1 (second series), stronger effect = lower value 0.996 | locus YHR079C, strain IRE1, stronger effect = lower value 1.09 | locus YHR094C, strain hxt1, stronger effect = lower value 0.977 | locus YHR129C, strain ARP1, stronger effect = lower value 1.02 | locus YHR142W, strain chs7, stronger effect = lower value 0.99 | locus YHR200W, strain rpn10, stronger effect = lower value 0.99 | locus YIL066C, strain RNR3, stronger effect = lower value 1.02 | locus YIL073C, strain SPO22, stronger effect = lower value 1.02 | locus YIL125W, strain kgd1, stronger effect = lower value 1 | locus YIR030C, strain dcg1, stronger effect = lower value 0.996 | locus YJL092W, strain hpr5, stronger effect = lower value 0.984 | locus YJL095W, strain BCK1 (second series), stronger effect = lower value 0.984 | locus YJL095W, strain BCK1, stronger effect = lower value 1.02 and 0.999 | locus YJL115W, strain asf1, stronger effect = lower value 0.993 | locus YJL129C, strain trk1, stronger effect = lower value 0.99 | locus YJL134W, strain LCB3, stronger effect = lower value 1.01 | locus YJL154C, strain vps35, stronger effect = lower value 0.986 | locus YJL164C, strain tpk1, stronger effect = lower value 1.01 | locus YJL166W, strain qcr8, stronger effect = lower value 0.996 | locus YJL168C, strain set2, stronger effect = lower value 1 | locus YJL187C, strain SWE1 (second series), stronger effect = lower value 1.02 | locus YJL187C, strain SWE1, stronger effect = lower value 0.996 | locus YJR043C, strain POL32, stronger effect = lower value 1.04 | locus YJR066W, strain TOR1, stronger effect = lower value 0.973 | locus YJR075W, strain HOC1, stronger effect = lower value 1.02 | locus YKL009W, strain mrt4, stronger effect = lower value 1.04 | locus YKL068W, stronger effect = lower value 0.995 | locus YKL085W, strain MDH1 (second series), stronger effect = lower value 1 | locus YKL085W, strain MDH1, stronger effect = lower value 1 | locus YKL160W, strain elf1, stronger effect = lower value 0.98 | locus YKR001C, strain vps1, stronger effect = lower value 1.01 | locus YKR026C, strain gcn3, stronger effect = lower value 0.991 | locus YKR091W, strain srl3, stronger effect = lower value 0.994 | locus YLL001W, strain dnm1, stronger effect = lower value 0.989 | locus YLL026W, stronger effect = lower value 0.99 | locus YLL041C, strain sdh2, stronger effect = lower value 0.995 | locus YLR027C, strain aat2, stronger effect = lower value 0.996 | locus YLR039C, strain RIC1, stronger effect = lower value 1.04 | locus YLR058C, strain SHM2, stronger effect = lower value 1.02 | locus YLR102C, strain apc9, stronger effect = lower value 0.997 | locus YLR113W, strain HOG1, stronger effect = lower value 0.991 | locus YLR221C, strain rsa3, stronger effect = lower value 0.997 | locus YLR258W, strain gsy2, stronger effect = lower value 0.99 | locus YLR262C, strain YPT6 (second series), stronger effect = lower value 0.988 | locus YLR262C, strain YPT6, stronger effect = lower value 1.05 | locus YLR268W, strain sec22, stronger effect = lower value 1 | locus YLR320W, strain mms22, stronger effect = lower value 0.982 | locus YLR330W, strain CHS5, stronger effect = lower value 1.01 | locus YLR342W, strain FKS1 (second series), stronger effect = lower value 1.02 | locus YLR342W, strain FKS1, stronger effect = lower value 0.989 | locus YLR357W, strain rsc2, stronger effect = lower value 0.983 | locus YLR370C, strain arc18, stronger effect = lower value 0.991 | locus YLR371W, strain rom2, stronger effect = lower value 0.993 | locus YLR384C, strain iki3, stronger effect = lower value 0.995 | locus YLR418C, strain cdc73, stronger effect = lower value 1.01 | locus YML016C, strain PPZ1, stronger effect = lower value 1.01 | locus YML032C, strain rad52, stronger effect = lower value 1.01 | locus YML120C, strain ndi1, stronger effect = lower value 0.981 | locus YML124C, strain tub3, stronger effect = lower value 1 | locus YMR058W, strain fet3, stronger effect = lower value 0.986 | locus YMR078C, strain ctf18, stronger effect = lower value 1 | locus YMR125W, strain sto1, stronger effect = lower value 0.992 | locus YMR129W, stronger effect = lower value 0.997 | locus YMR205C, strain PFK2, stronger effect = lower value 0.973 | locus YMR223W, strain ubp8, stronger effect = lower value 1 | locus YMR231W, strain pep5, stronger effect = lower value 0.995 | locus YMR307W, strain GAS1, stronger effect = lower value 1.05 | locus YNL067W, strain RPL9B, stronger effect = lower value 1.01 | locus YNL071W, strain lat1, stronger effect = lower value 0.997 | locus YNL128W, strain TEP1, stronger effect = lower value 1.03 | locus YNL153C, strain GIM3, stronger effect = lower value 1.02 | locus YNL183C, strain NPR1, stronger effect = lower value 0.968 | locus YNL209W, strain ssb2, stronger effect = lower value 1 | locus YNL233W, strain BNI4, stronger effect = lower value 1.01 | locus YNL248C, strain rpa49, stronger effect = lower value 0.992 | locus YNL250W, strain rad50, stronger effect = lower value 1 | locus YNL271C, strain bni1, stronger effect = lower value 1.01 | locus YNL298W, strain CLA4, stronger effect = lower value 1.01 | locus YNL307C, strain MCK1, stronger effect = lower value 0.996 | locus YNL322C, strain KRE1 (second series), stronger effect = lower value 0.982 | locus YNL322C, strain KRE1, stronger effect = lower value 1.01 | locus YNR049C, strain mso1, stronger effect = lower value 0.989 | locus YNR052C, strain pop2, stronger effect = lower value 0.995 | locus YOL012C, strain htz1 1.21 | locus YOL147C, strain pex11, stronger effect = lower value 0.993 | locus YOR001W, strain rrp6, stronger effect = lower value 0.994 | locus YOR061W, strain CKA2, stronger effect = lower value 1.01 | locus YOR069W, strain VPS5, stronger effect = lower value 1.02 | locus YOR070C, strain gyp1, stronger effect = lower value 0.998 | locus YOR080W, strain dia2, stronger effect = lower value 0.986 | locus YOR083W, strain WHI5, stronger effect = lower value 0.993 | locus YOR106W, strain vam3, stronger effect = lower value 0.997 | locus YOR136W, strain idh2, stronger effect = lower value 0.991 | locus YOR144C, strain elg1, stronger effect = lower value 0.997 | locus YOR184W, strain ser1, stronger effect = lower value 1.02 | locus YOR231W, strain MKK1, stronger effect = lower value 1 | locus YOR265W, strain rbl2, stronger effect = lower value 0.991 | locus YOR270C, strain vph1, stronger effect = lower value 1 | locus YOR290C, strain snf2, stronger effect = lower value 0.99 | locus YOR316C, strain cot1, stronger effect = lower value 0.995 | locus YPL051W, strain arl3, stronger effect = lower value 0.997 | locus YPL055C, strain LGE1, stronger effect = lower value 1.03 | locus YPL078C, strain atp4, stronger effect = lower value 0.988 | locus YPL106C, strain sse1, stronger effect = lower value 0.971 | locus YPL240C, strain hsp82, stronger effect = lower value 0.988 | locus YPL256C, strain CLN2, stronger effect = lower value 0.979 | locus YPR119W, strain clb2, stronger effect = lower value 1 | locus YPR141C, strain kar3, stronger effect = lower value 0.998 | locus YPR163C, strain tif3, stronger effect = lower value 1.01 | locus YPR167C, strain met16, stronger effect = lower value 1.01 | strain wtn01, stronger effect = lower value 1
